# Experimental data published in PubChem BioAssay (NCI).
# About 79,000 compounds went through this panel and 15% of them were active in at least one assay; those are over-represented in the sample as a whole. Active and inactive are the calls of the source. No stated cut-off is given here; in the data, active means growth inhibition above about 70%; inactive means the rest.
# Assay: NCI Yeast Anticancer Drug Screen. Data for the cln2 rad14 strain (AID 165);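 further: 0% = growth equal to vehicle treated cultures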
# Conditions: S. cerevisiae cln2 rad14 strain, stronger effect = higher value
# Protocol: Growth inhibition of yeast strains with defined genetic alterations is measured as a screen for potential anti-cancer activity. Selected strains with alterations in DNA damage repair or cell cycle control were exposed to compounds and growth inhibition was measured relative to vehicle treated controls. The strain used in this assay is cln2 rad14
# [1] = at 5.0 µM (retest, dose inferred, filed as 0.5)
# [2] = at 50.0 µM (retest, dose inferred, filed as 5.0)
SMILES,growth inhibition [1],growth inhibition [2],growth inhibition (at 50.0 µM)
O=P(NC1CCCCC1)(OCc1ccccc1)OCc1ccccc1,15% (inactive),9% (inactive),-12.7% (inactive)
COC1CCC(O)C(/C=C/[N+](=O)[O-])C1 (configuration not stated),17% (inactive),99% (active),89.8% (active)
CCN(CC)CCNc1ccc([N+](=O)[O-])c2nc3ccccc3c(N)c12,7% (inactive),39% (inactive),36.6% (inactive)
COc1cc(/C=C2\NC(=O)N(/C=C3\C(=O)Oc4ccccc4C3=O)C2=O)ccc1O,38% (inactive),94% (active),90% (active)
CCc1cc(O)c(Cl)c(C)c1Cl,46% (inactive),70% (active),35% (inactive)
C[C](C)(C)[Ge]([O][Ge]([c]1ccccc1)[c]1ccccc1)([O][Ge]([c]1ccccc1)[c]1ccccc1)[C](C)(C)C,26% (inactive),82% (active),67.8% (inactive)
CC(=O)SC(C[N+](=O)[O-])c1ccccc1 (configuration not stated),-20% (inactive),98% (active),31.1% (inactive)
CC[N+](CC)(CC)c1ccccc1,20% (inactive),33% (inactive),24.1% (inactive)
COC(=O)C1=C(C(=O)OC)C(C(=O)OC)C(C(=O)OC)C(C(=O)OC)(C(=O)OC)C(C(=O)OC)=C1C(=O)OC (configuration not stated),88% (active),97% (active),33% (inactive)
O=C1C(=O)c2ccccc2C(O)=C1C(C1=C(O)c2ccccc2C(=O)C1=O)c1ccc(Cl)cc1,0% (inactive),3% (inactive),42.4% (inactive)
CCOC(=O)C1N=[N+](c2ccccc2)C(=O)/C1=C\n1c(=S)[nH]c2ccc([N+](=O)[O-])cc21 (configuration not stated),53% (inactive),95% (active),47.9% (inactive)
Cc1cc2cc3cc(C)c(N)cc3nc2cc1N,34% (inactive),98% (active),46.8% (inactive)
C=C(C(=C)n1nnc(C(=O)OC)c1C(=O)OC)n1nnc(C(=O)OC)c1C(=O)OC,-3% (inactive),-2% (inactive),53.2% (inactive)
CC(C)(C)CC(C)(C)c1cc(O)c(O)c(CN2CCCCC2)c1,-22% (inactive),13% (inactive),73.7% (active)
